Assay outcomes deposited in PubChem by National Center for Advancing Translational Sciences (NCATS).
p53 reactivator: qHTS assay for re-activators of p53 using a Luc reporter | AID 504706, 2011 | 320,000 compounds, 0.063% hits | H1299 p53-A138V BP100-luciferase reporter, luminescence, 24 h | Potency, µM (highest dose often 92.2 µM), for the others: at the highest dose activity change, positive = activation, actives largely listed as activators; note: potency is the fitted concentration of half-maximal effect; % of control where 0% means no effect; nearly all actives have a fitted effect of over 45% in size
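p53-null H1299 cells stably carrying temperature-sensitive p53-A138V and a BP100-luciferase reporter were pinned with compounds (4-point, 1:5 series) and held 24 hrs at 37 deg C. Luminescence was read 10 min after detection reagent.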
Mm-Cpn inhibitor: Inhibitors of TCP-1 ring complex (TRiC) of Methanococcus maripaludis (MmCpn): qHTS; Chaperonin Mm-Cpn (Methanococcus maripaludis); purified Mm-Cpn ATPase, ADP Transcreener TR-FRET; Potency, µM (top dose mostly 76.9 µM), without a hit: top-dose activity, negative = inhibition, most hits filed as inhibitors; 330,000 compounds, 0.031% hits; AID 504842, 2011; note: potency is the fitted concentration of half-maximal effect; % is set by controls: 0 for no effect and ±100 for the full control effect; nearly all actives have a fitted effect of over 80% in size
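Eu-cryptate anti-ADP/ADP-d2 competition gives a ratio inversely related to ADP. Enzyme at 25 nM was pre-exposed to compound for 10 min, then given 10 uM ATP for 30 min, 37°C throughout.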
S-ASM inh: Inhibitors of Secretory Acid Sphingomyelinase (S-ASM): qHTS. AID 504937, 2011. 340,000 compounds, 0.006% hits. Potency, µM (series often up to 57.5 µM), without a hit: top-dose activity change, negative = inhibition, usual class: inhibitors. placental ASM, HMU-PC fluorogenic substrate, 60 min; note: potency is the fitted concentration of half-maximal effect
Target sequence (P17405 47-631 limits assumed): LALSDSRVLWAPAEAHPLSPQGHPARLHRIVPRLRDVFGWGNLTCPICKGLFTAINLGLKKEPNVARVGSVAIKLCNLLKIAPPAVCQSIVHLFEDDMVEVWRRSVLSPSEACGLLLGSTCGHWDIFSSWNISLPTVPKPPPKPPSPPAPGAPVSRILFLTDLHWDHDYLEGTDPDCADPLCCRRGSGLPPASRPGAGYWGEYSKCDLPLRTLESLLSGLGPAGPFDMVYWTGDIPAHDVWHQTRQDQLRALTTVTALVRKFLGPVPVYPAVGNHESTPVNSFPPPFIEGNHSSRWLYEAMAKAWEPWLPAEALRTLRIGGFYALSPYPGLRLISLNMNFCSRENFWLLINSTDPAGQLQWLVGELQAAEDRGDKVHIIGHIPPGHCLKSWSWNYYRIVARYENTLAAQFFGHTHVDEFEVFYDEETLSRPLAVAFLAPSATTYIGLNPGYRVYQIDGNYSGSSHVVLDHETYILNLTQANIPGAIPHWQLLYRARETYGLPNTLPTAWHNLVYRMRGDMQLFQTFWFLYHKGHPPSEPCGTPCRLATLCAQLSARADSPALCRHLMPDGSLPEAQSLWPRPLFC
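Human placenta-derived ASM preincubated with compound 10 min at room temperature, then reacted with 9 uM (final) fluorogenic HMU-PC substrate for 60 min at 37 C. Stop solution raises pH to 10; fluorescence read at Ex 386/Em 447 nm.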
uPA surface inh: qHTS for Inhibitors of Cell Surface uPA Generation; 330,000 compounds, 0.31% hits; Potency, µM (top dose mostly 38.3 µM), for inactives: at the highest dose activity change, negative = inhibition, usual class: inhibitors; cell surface uPA generation assay, qHTS; active = well fitted inhibition curve with a large enough effect; inconclusive = small, poorly fitted or top-dose-only effect; inactive = no such curve, though single readings can be large or run the other way; tested in mouse RAW 264.7 cells; note: potency is the fitted concentration of half-maximal effect; % is set by controls: 0 for no effect and ±100 for the full control effect; nearly all actives have a fitted effect of over 55% in size
KCNH2 3.1 block: qHTS for Inhibitors of KCHN2 3.1: Mutant qHTS. Potassium voltage-gated channel subfamily H member 2, brain isoform KCNH2 3.1 (human). U2OS KCNH2 3.1, thallium flux FluxOr; stronger effect = lower value. activity change, % (tested at about 1.8 µM). 340,000 compounds, 0.95% hits;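 active = maximum activity change below -70%; inconclusive = maximum activity change from -70% to -50%; inactive = maximum activity change above -50%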;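 note: thallium influx rate constant from kinetic fluorescence after stimulation buffer; % is set by controls: 0 for no effect and ±100 for the full control effect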
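U2OS cells transduced with KCNH2 3.1 mutant virus (1.77 x 10^8 /mL, 4 h), plated overnight at 37 C, loaded 45 min with FluxOr dye plus Red40 quencher. Thallium flux rate constant from kinetic reads after stimulation buffer, normalised to controls.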
hERG WT inh: qHTS for Inhibitors of KCHN2 3.1: Wildtype qHTS; U2OS, BacMam KCNH2, thallium flux FluxOr; stronger effect = lower value; activity change, % at 1.84 µM; 340,000 compounds, 0.37% hits;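 active = maximum activity change below -70%; inconclusive = maximum activity change between -70% and -50%; inactive = maximum activity change above -50%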; note: % is set by controls: 0 for no effect and ±100 for the full control effect
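U2OS cells were transduced with wild-type KCNH2 virus (2.03 x 10^8 / mL) for 4 h at room temperature, then cultured overnight at 37 C. Thallium flux was read with FluxOr dye. Rate constants were normalized to DMSO controls.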
Numbers without * were called inactive; ? = inconclusive; nt = no result shown; [ ] = another dose, or the depositor's remark. In the library only some 1.4% were active in any assay of this set; here they are far more common. Unless noted, calls come from the whole dose curve; as a rule, active = well fitted curve in the direction sought with a large enough effect; inconclusive = small, poorly fitted or top-dose-only effect, or another doubt; inactive = no such curve, though single readings can be large; an effect the other way counts as inactive or inconclusive.

SMILES	p53 reactivator	Mm-Cpn inhibitor	S-ASM inh	uPA surface inh	KCNH2 3.1 block	hERG WT inh
O=C(c1cccs1)N1CCN(C(=O)c2cn(-c3ccccc3)nc2-c2ccccc2)CC1	20%	-12%	-5%	-11%	-172*	-129*
COc1nc(N2CCOCC2)nc(C)c1[N+](=O)[O-]	-5%	2%	10%	-4%	16	-107*
O=C(Nc1ccn(CCCN2CCN(c3ccccc3)CC2)c(=O)n1)OCc1ccccc1	nt	nt	nt	nt	-72*	42
CN(C)CCNc1oc(COc2ccc(-c3ccccc3)cc2)nc1C#N	?	0%	-1%	nt	-72*	37
Cc1cc(C)cc(NC(=O)CCN2C(=O)c3ccccc3S2(=O)=O)c1	nt	0%	3%	-5%	1	-6
OCCC#Cc1ccc(CN2CCN(CCc3ccccc3)C(CCO)C2)cc1 (stereo not given)	12%	3%	5%	-2%	4	9
CCCN1CCC(N2CCN(c3ccc([N+](=O)[O-])cc3)CC2)CC1	11%	1%	-4%	-9%	-79*	-42
Cc1cc(C(=O)COC(=O)c2ccc[nH]c2=O)c(C)n1-c1ccccc1F	2%	3%	-1%	2.8µM*	11	-4
COc1ccc(F)cc1C(=O)C1CCCN(Cc2cccn2-c2ccccn2)C1 (stereo not given)	-3%	0%	2%	-7%	-86*	-71*
CCCCn1cnc2c(SCc3ccc([N+](=O)[O-])cc3)nc(N)nc21	nt	nt	0%	-2%	-85*	14
COc1cc2c(cc1OC)-c1cc(Nc3ccc(C(=O)O)cc3)nc(=O)n1CC2	-6%	0%	94%	5%	-93*	7
COc1ccc(CCC(=O)N/N=C(\C)c2ccc3c(c2)OCO3)cc1	6%	-5%	4%	-1%	-4	-1
O=C(CCc1ccccc1)Nc1ccccc1OC(=O)c1ccccc1	nt	nt	-4%	2%	-19	-8
CC(C)(C)NC(=O)CN(C(=O)CCC(=O)Nc1nccs1)c1ccc(F)c(Cl)c1	-2%	0%	0%	1%	-11	-34
CCCN(C(=O)CSc1ncccn1)C1CCS(=O)(=O)C1 (stereo not given)	5%	-2%	3%	4%	5	-9
COc1ccc(O)cc1	-6%	2%	-1%	6.3µM*	1	-3
NC(=O)C1CCN(c2nc(-c3ccc(C(F)(F)F)cc3)cs2)CC1	nt	-21%	nt	nt	nt	nt
CCOc1ccc(NC(=O)NCCN2CCN(c3cccc(C)c3C)CC2)cc1	-3%	-5%	2%	3%	-89*	36
N=c1c2c(-c3ccccc3)c(-c3ccccc3)n(Cc3ccco3)c2ncn1Cc1ccco1	-14%	0%	-7%	-18%	-93*	?
O=C(Nc1ccccc1)/C(=C\c1ccccc1)NC(=O)c1ccco1	-1%	0%	4%	1%	3	-3
COc1ccc(C(=O)OC(C)C(=O)NC2CCCc3ccccc32)cc1OC (stereo not given)	-2%	-2%	0%	18%	-10	-3
O=C(OCc1cc(=O)n2ccsc2n1)C1(c2ccccc2)CC1	nt	nt	nt	nt	40	-4
O=[N+]([O-])c1cc(C(F)(F)F)ccc1NC1CCN(Cc2ccccc2)CC1	3%	-1%	-10%	5%	-86*	-42
Cc1cc(C)c(CN2CCCC(CNC(=O)c3ccc(F)cc3)C2)c(-n2cccn2)c1 (stereo not given)	-3%	2%	3%	-4%	-111*	-85*
CCN1CCN(c2ccc(S(=O)(=O)N3CCOCC3)cc2NC(=O)C2CCC(C(C)(C)C)CC2)CC1 (stereo not given)	nt	nt	2%	4.5µM*	8	-7
SMILES	p53 reactivator	Mm-Cpn inhibitor	S-ASM inh	uPA surface inh	KCNH2 3.1 block	hERG WT inh
O=C(NCc1ccco1)/C(=C/c1ccc(Cl)cc1)NC(=O)c1ccco1	2%	-4%	2%	3%	-3	19
c1ccc(Cc2noc(CN3CCCN(C4Cc5ccccc5C4)CC3)n2)cc1	0%	1%	2%	-3%	?	-23
Cc1c(CCOC(=O)CC23CC4CC(CC(C4)C2)C3)sc[n+]1Cc1ccccc1	-4%	0%	-2%	-5%	1	-2
CN1CCCN(C(c2ccccc2)c2ccc(Cl)cc2)CC1 (stereo not given)	-4%	-3%[15.4 µM]	3%	?	-99*	-22
c1ccc(-n2ncc3c(N4CCCCC4)ncnc32)cc1	-8%	0%	0%	1.6µM*	-2	-7
CC(C)C[C@@H](CN1CCCC1CN1C(=S)NC[C@@H]1Cc1ccc(O)cc1)N1C[C@H](Cc2ccccc2)N(CCc2ccccc2)C1=S (stereo not given in full)	nt	nt	-27%	-3%	-49	-71*
Cc1sc2ncnc(N/N=C/c3cccc(O)c3)c2c1C	?	0%	-13%	5%	9	-11
COc1ccccc1NC(=O)CCn1cnc2ccccc2c1=O	nt	0%	nt	nt	nt	nt
C=C1CCN([C@@H](CC(C)C)C(=O)NCc2ccc(Cl)cc2)S(=O)(=O)c2ccccc21	nt	nt	-4%	-7%	1	5
CCCn1cnc2cc(NCc3ccc(Br)cc3)ccc21	29%	2%	-6%	-1%	-83*	14
COc1ccc(NC(=O)CSc2nnnn2C2CC3C=CC2C3)cc1 (stereo not given)	1%	5%	0%	2%	-3	-81*
CCOC(=O)c1cnc(-n2nc(C)cc2C)nc1NC1CCCCC1	?	-1%	-7%	-12%	-12	-105*
CCn1c(SCC(=O)Nc2ccccc2)nc2c(c1=O)SCC2	nt	nt	nt	nt	-1	-4
Cn1c(/C=C/c2ccc(Cl)cc2)c([N+](=O)[O-])c(=O)n(C)c1=O	-15%	1%	-5%	5.6µM*	13	0
O=C(Nc1cccc(S(=O)(=O)Nc2ccc(Cl)cc2)c1)c1ccc(Cl)nc1	2%	1%	?	5µM*	4	0
CC1C(=O)CC(c2ccc([N+](=O)[O-])cc2)NC1c1ccc([N+](=O)[O-])cc1 (stereo not given)	-1%	4%	-4%	2%	-71*	-22
O=c1cc(-c2ccc(OCc3ccccc3)cc2)oc2cc(OCc3ccccc3)cc(OCc3ccccc3)c12	5%	-2%	9%	25%	-5	-7
